This passage reports activation and Potency results from PubChem BioAssay (NCATS).

Assay [1] deals with Cellular tumor antigen p53 (Homo sapiens) (UniProt P04637). The experiment in a line: Primary qHTS for small molecule compounds that upregulate eGFP-tagged delta133p53alpha (in N-terminal) cells. (AID 2060322).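 For activation: series mostly up to about 56 µM; 0% = DMSO vehicle and 100% = reference activator.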 Note: nearly all actives have a fitted effect of over 75% in size. Note: potency is the fitted concentration of half-maximal effect. The conditions noted are these: NCI-H358 eGFP-delta133p53alpha fluorescence, 24 h; activation: active compounds read high. Summed up: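 NCI-H358 cells pre-induced 24 h with 10 ng/ml doxycycline to express N-terminal eGFP-delta133p53alpha, then dosed 24 h at 37C without doxycycline; fixed, Hoechst-stained, GFP intensity by laser scanning cytometry, normalized to DMSO (0%) and 57.5 uM 5-azacytidine (100%).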
On the technique in general: In qHTS, concentration-response curves come from the screen itself.

The target of assay [2] is Aldehyde dehydrogenase, mitochondrial (Homo sapiens) (UniProt P05091). As to the kind of experiment: qHTS for Inhibitors of the Aldehyde Dehydrogenase Family (ALDH2) Primary screen (AID 2061308).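 Note: plate controls were vehicle for no effect and reference inhibitor for full effect; nearly all actives have a fitted effect of over 55% in size.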
Assay [3] deals with Retinaldehyde dehydrogenase 3 (Homo sapiens) (UniProt P47895). As to the kind of experiment: qHTS for Inhibitors of the Aldehyde Dehydrogenase Family (ALDH1A3) Primary screen (AID 2061315).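 Note: plate controls were DMSO vehicle for no effect and reference inhibitor for full effect.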

Molecules are shown by their SMILES. Values joined by “and” are separate entries in the source; they are usually repeats but may differ in a detail not shown here. Equal values may be shown once. Records with an inconclusive call do not appear. Unmarked numbers belong to inactive results. Active and inactive are the calls of the source. Calls come from the whole dose curve; as a rule, active = well fitted curve in the direction sought with a large enough effect; inconclusive = small, poorly fitted or top-dose-only effect, or another doubt; inactive = no such curve, though single readings can be large; an effect the other way counts as inactive or inconclusive.

Cellular tumor antigen p53 (Homo sapiens), sequence (P04637 whole entry, looked up): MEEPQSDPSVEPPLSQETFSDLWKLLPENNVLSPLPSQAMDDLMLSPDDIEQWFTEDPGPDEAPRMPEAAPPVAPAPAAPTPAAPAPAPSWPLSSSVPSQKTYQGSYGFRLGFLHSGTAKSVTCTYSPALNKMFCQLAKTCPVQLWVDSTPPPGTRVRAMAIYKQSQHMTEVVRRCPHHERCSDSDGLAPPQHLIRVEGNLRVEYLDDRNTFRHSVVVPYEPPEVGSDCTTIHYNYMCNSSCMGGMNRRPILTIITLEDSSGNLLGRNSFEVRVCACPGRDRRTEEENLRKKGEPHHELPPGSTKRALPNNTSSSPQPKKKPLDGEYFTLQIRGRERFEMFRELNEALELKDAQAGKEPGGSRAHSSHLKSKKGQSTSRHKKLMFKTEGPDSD

For the molecule `CC(=O)NCc1cccc(OC[C@@H](O)CNCCc2ccc(NS(=O)(=O)c3ccccc3)cc2)c1`, the activation in assay [1] was 8.93%. Also, the Potency result in assay [2] and in assay [3] was “inactive” in each case.
In the case of `C/C=C1/[C@H](O[C@@H]2O[C@H](CO)[C@@H](O)[C@H](O)[C@H]2O)OC=C2C(=O)O[C@@H]3C[C@@H](C(C)CO)[C@H](COC(=O)C[C@H]21)[C@H]3C` (stereo partly specified), the activation in assay [1] is -3.57%. Further, the Potency result in assay [2] and in assay [3] was “inactive” throughout.
Regarding `COc1cc2c(c(OC)c1O)C(c1ccc(O)cc1)C1C(=O)OC3C(COC(=O)C1=C2)OC(CO)(OC1OC(COC(=O)/C=C/c2ccc(OC4OC(C)C(O)C(O)C4O)cc2)C(O)C(O)C1O)C3O` (stereo unspecified), the activation in assay [1] is 23.2%. The Potency entry in assay [2] and in assay [3] was “inactive” each time.
On to `CC(=O)OC[C@]12[C@H](OC(C)=O)C(=O)[C@@H]3[C@@H](OC(C)=O)[C@@]14O[C@@]3(C)COC(=O)c1cccnc1[C@@H](C)[C@H](C)C(=O)O[C@@H]([C@H](OC(C)=O)[C@@H]2OC(C)=O)[C@]4(C)O`, for which the activation in assay [1] is -13.7%. Besides, the Potency entry in assay [2] and in assay [3] was “inactive” throughout.
Consider `COc1c(O)cc2c(c1O)[C@@H]1O[C@H](CO)[C@@H](O)[C@H](O)[C@H]1OC2=O`, for which the activation in assay [1] is 18% and -2.68%. Also, the Potency entry in assay [2] and in assay [3] was “inactive” each time.
In the case of `C[C@]1(OC(=O)/C=C\c2ccc(O)cc2)C[C@@H](O)[C@]2(O)C=CO[C@@H](O[C@@H]3O[C@H](CO)[C@@H](O)[C@H](O)[C@H]3O)C12` (stereo partly specified), the activation in assay [1] is 23.7%. Moreover, the Potency result in assay [2] and in assay [3] was “inactive” each time.
For the molecule `CCC(C)(O)C(O)C(=O)OCc1ccc(O[C@@H]2O[C@H](CO)[C@@H](O)[C@H](O)[C@H]2O)cc1` (stereo partly specified), in assay [1], the activation was -6.87%. For the same molecule, the Potency result in assay [2] and in assay [3] was “inactive” throughout.
In the case of `O=c1[nH]c2ccc(C#CCN3CCC(Cc4ccccc4)CC3)cc2[nH]1`, the activation in assay [1] is -3.57%. The Potency entry in assay [2] and in assay [3] was “inactive” in each case.
As to `CC(=O)OC[C@]12[C@@H](OC(=O)c3ccoc3)C[C@@H]3[C@@H](OC(C)=O)[C@]1(OC3(C)C)[C@@](C)(O)C[C@H](OC(=O)c1ccoc1)[C@@H]2OC(=O)c1ccoc1`, in assay [1], the activation is -9.16%. Also, the Potency entry in assay [2] and in assay [3] was “inactive” in each case.
`C[C@@H]1O[C@@H](O[C@H]2[C@H](O)[C@@H](O)[C@H](O[C@H]3[C@H](O[C@H]4CC[C@@]5(C)C(=CC[C@@H]6C5CC[C@]5(C)[C@@H]7[C@H](C[C@@H]65)O[C@]5(CC[C@@](C)(CO[C@@H]6O[C@H](CO)[C@@H](O)[C@H](O)[C@H]6O)O5)[C@H]7C)C4)O[C@H](CO)[C@@H](O)[C@@H]3O)O[C@@H]2CO)[C@H](O)[C@H](O)[C@H]1O` (stereo partly specified): the Potency in assay [1] is 3.6 µM (active). In addition, the Potency entry in assay [2] and in assay [3] was “inactive” throughout.
In the case of `Cc1cccc(S(=O)(=O)N2CCC[C@@H]2CCN2CCC(C)CC2)c1`, the activation in assay [1] is 0%. Also, the Potency entry in assay [2] and in assay [3] was “inactive” throughout.
`CC12CCC3c4ccc(OC5OC(C(=O)O)C(O)C(O)C5O)cc4CCC3C1CCC2O` (stereo unspecified): the activation in assay [1] was 11.7%. In addition, the Potency entry in assay [2] and in assay [3] was “inactive” throughout.
Turning to `Nc1c(Br)cc(Br)cc1CNC1CCC(O)CC1` (stereo unspecified), in assay [1], the activation is 29.7%. In addition, the Potency result in assay [2] and in assay [3] was “inactive” in each case.
Turning to `COc1ccccc1CC(C(=O)O)N(C)C(=O)c1ccccc1` (stereo unspecified), the activation in assay [1] is -8.04%. In addition, the Potency entry in assay [2] and in assay [3] was “inactive” throughout.
`Cc1sc2c(c1C)C(c1ccc(Cl)cc1)=N[C@H](CC(=O)NCCCCNC(=O)COc1cccc3c1C(=O)N([C@H]1CCC(=O)NC1=O)C3=O)c1nnc(C)n1-2`: the Potency in assay [1] was 1.69 µM (active). In addition, the Potency result in assay [2] and in assay [3] was “inactive” each time.
As to `CC(C)C(C#N)O[C@@H]1O[C@H](CO[C@@H]2OC[C@](O)(CO)[C@H]2O)[C@@H](O)[C@H](O)[C@H]1O` (stereo partly specified), the activation in assay [1] was 6.87%. For the same molecule, the Potency result in assay [2] and in assay [3] was “inactive” each time.
For the molecule `CCC(C)C(=O)O[C@H]1[C@H](O)[C@@]2(COC(C)=O)C(CC1(C)C)C1=CCC3[C@@]4(C)CC[C@H](O[C@@H]5O[C@H](C(=O)O)[C@@H](O)[C@H](O)[C@H]5O)[C@@](C)(CO)C4CC[C@@]3(C)[C@]1(C)C[C@@H]2O` (stereo partly specified), in assay [1], the activation is -0.893%. The Potency entry in assay [2] and in assay [3] was “inactive” in each case.
For the molecule `CC(C)=CCC/C(C)=C/CCC1(C)Oc2c(c(O)cc3c2CN(C(CCC(=O)O)C(=O)O)C3=O)CC1O` (stereo unspecified), the activation in assay [1] was -13.7%. The Potency entry in assay [2] and in assay [3] was “inactive” each time.
Turning to `CC1CCC2(C(=O)O)CCC3(C)C(=CCC4C5(C)CCC(O)C(C)(C(=O)O)C5CCC43C)C2C1(C)O` (stereo unspecified), the activation in assay [1] was -8.4%. Also, the Potency entry in assay [2] and in assay [3] was “inactive” each time.
For the molecule `O=C1c2c(O[C@@H]3O[C@H](CO)[C@@H](O)[C@H](O)[C@H]3O)cc(O)cc2OC1(O)Cc1ccc(O)cc1` (stereo partly specified), the Potency in assay [1] is 10.4 µM (active). In addition, the Potency result in assay [2] and in assay [3] was “inactive” throughout.
Consider `C[C@@H]1C(=O)O[C@H](C)[C@H]1CC(=O)[C@](C)(O)[C@H]1CC[C@@]2(O)C3=CC(=O)[C@@H]4C[C@@H](O)[C@@H](O)C[C@]4(C)C3CC[C@]12C` (stereo partly specified), for which the activation in assay [1] is -6.11%. The Potency entry in assay [2] and in assay [3] was “inactive” each time.
For the molecule `COC(=O)C(CC1(OC(=O)C(C)C)c2ccccc2N2C(=O)C(C)(C)N(O)C21)n1cnc2ccccc2c1=O` (stereo unspecified), the activation in assay [1] is 3.05%. The Potency entry in assay [2] and in assay [3] was “inactive” each time.
